Bioassay records (PubChem BioAssay)
VACV mCherry inh: vaccinia inhibition (mCherry reporter) | Vaccinia virus mCherry reporter infection, fluorescence | Potency, µM (doses to about 36.5 µM), for the others: top-dose activity change, negative = inhibition, most hits filed as inhibitors | 310,000 compounds, 0.63% hits; calls by dose curve; tested in A549 cells; further: potency means the concentration at half of the fitted maximal effect; nearly all actives have a fitted effect of over 35% in size
Sm TGR inh: blocks Schistosoma mansoni thioredoxin glutathione reductase | purified TGR, DTNB reduction, TNB absorbance 405 nm | Potency, µM (highest dose often 114 µM), for inactives: at the highest dose activity change, negative = inhibition, actives largely listed as inhibitors | 360,000 compounds, 3% hits; further: potency means the concentration at half of the fitted maximal effect; nearly all actives have a fitted effect of over 60% in size
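First, TGR (20 nM dispensed) and NADPH were mixed with compound. Second, a 15 min room-temperature incubation followed. Third, further NADPH and then DTNB were added to start the reaction. Finally, TNB absorbance was monitored kinetically.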
HCV inh: inhibitors of hepatitis C virus infection; Huh7.5.1 HCVcc-Cre infection, luciferase reporter, 44 h; Potency, µM (highest dose often 41.8 µM), for inactives: at the highest dose activity change, negative = inhibition, actives largely listed as inhibitors; 340,000 compounds, 3.4% hits; further: potency means the concentration at half of the fitted maximal effect
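Luciferase read-out (15 sec integration) after a 15 min room-temperature substrate step quantifies HCVcc-Cre infection. Cells, 1,000 per well, had compound added 4 h post-plating, then virus at ~0.5 moi, and were cultured 44 h.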
FMDV antiviral: foot and mouth disease virus antiviral activity | FMDV antiviral cell-based qHTS | Potency, µM (highest dose often 57.9 µM), for the others: at the highest dose activity change, negative = inhibition, actives largely listed as inhibitors | 410,000 compounds, 1.2% hits | AID 1159524; calls by dose curve; tested in HEK293T cells; further: read-out not given here; potency means the concentration at half of the fitted maximal effect; nearly all actives have a fitted effect of over 45% in size
Vaccinia Venus: inhibitors of vaccinia virus (Venus reporter); Vaccinia virus Venus reporter expression, fluorescence; Potency, µM (series often up to 36.5 µM), inactives show at the top dose activity change, negative = inhibition, most hits filed as inhibitors; 330,000 compounds, 0.46% hits; calls by dose curve; tested in A549 cells; further: potency means the concentration at half of the fitted maximal effect; nearly all actives have a fitted effect of over 30% in size
HCMV inh: blocks human cytomegalovirus replication. HFF cells, HCMV-luciferase reporter, 72 h; stronger effect = lower value. activity change, negative = inhibition, % at 57.5 µM. 410,000 compounds, 4.5% hits. AID 1259415; in the data active means activity change below about -60%; inconclusive means no clear call, values can overlap the other calls; inactive means above about -39%
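Luciferase read-out from HCMV-luciferase-infected HFFs (MOI 1 PFU/cell) 72 h post infection at 37C; compounds added after 16 h cell attachment; activity normalized between buffer-only basal and Salinomycin (10uM) inhibitor controls.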
Active calls of the source: *; i = inactive; ? = inconclusive; · = not tested or not shown; [ ] = remark or other dose. Hits are enriched below; roughly 9.3% of the tested compounds scored in any of these assays. Unless noted, the call rests on the fitted dose curve; in most records, active means well fitted curve in the direction sought with a large enough effect; inconclusive means small, poorly fitted or top-dose-only effect, or another doubt; inactive means no such curve, though single readings can be large; an effect the other way counts as inactive or inconclusive. On the % scale 0 is the no-effect control and ±100 the full control effect.

SMILES	VACV mCherry inh	Sm TGR inh	HCV inh	FMDV antiviral	Vaccinia Venus	HCMV inh
CCOc1cc(C2C(C(=O)OC)=C(C)NC3=C2C(=O)c2ccccc23)c(Br)cc1OC (configuration not stated)	-13.4%	14.6%	·	-8.2%	-13.9%	2.1
COc1cccc(NC(=O)C2C3C=CC(O3)C2C(=O)O)c1 (configuration not stated)	-25.7%	35.5µM*	-7.4%	-1.9%	0.8%	-4.0
C=C1CCN(CC(=O)OC)S(=O)(=O)c2ccccc21	-12.6%	31.6µM*	27.8%	-23.4%	-8.5%	31.7
O=C(NN=Cc1ccccc1O)c1cccc([N+](=O)[O-])c1	1.12µM*	·	7.94µM*	20.2%	?	-96.5*
O=C(COC(=O)/C=C/c1cccc(C(F)(F)F)c1)NC(=O)NCc1ccco1	-14.3%	·	?	-3.8%	-15.4%	0.0
CCOc1ccc(OCC)c(NC(=O)c2cc(CN3CCOCC3)on2)c1	0.5%	5.5%	·	-15.0%	-3.7%	1.2
Cc1c(C(=O)Nc2ccc3nc(N4CCOCC4)sc3c2)oc2ccccc12	·	-4.9%	11.2µM*	?	·	0.0
CC(C)(C)c1ccc(C(=O)N2CCCN(C(=O)c3ccc(C(C)(C)C)cc3)CC2)cc1	-10.4%	-12.6%	-9.6%	?	-5.7%	-5.5
CC(C)C(=O)NC(c1cccs1)c1cc([N+](=O)[O-])c2cccnc2c1O (configuration not stated)	11.2µM*	-18.9%	?	-25.3%	?	·
Oc1ccc(/C=N/Nc2nccnc2Cl)c(O)c1	2.51µM*	-9.0%	?	9.1%	?	-97.4*
COCCCNC(=O)CCn1c(=O)c2ccccc2n(CC(=O)Nc2ccc(C)cc2C)c1=O	·	-5.8%	2.0%	-18.0%	-15.0%	19.4
CCOC(=O)c1c(NC(=O)CSc2nnc(-c3c[nH]c4ccccc34)n2C)sc2c1CCCC2	?	-14.4%	-2.3%	?	?	6.2
Cc1cc(C)c(-c2c(O)c3cccnc3n(C)c2=O)c(C)c1	i[7.34 µM]	·	20.3%	73.6%	-9.2%[7.34 µM]	-0.1
CCC1CO/C(=C(\C(Cl)=C(Cl)Cl)[N+](=O)[O-])N1Cc1ccc(Cl)nc1 (configuration not stated)	·	0.0%	15.1%	-6.2%	·	-16.3
Cc1ccccc1-c1cc(C(=O)NCc2ccco2)n(CC2CC(c3cccnc3)=NO2)n1 (configuration not stated)	-5.7%	17.8µM*	?	5.9%	?	2.0
Cc1nc2ccccc2n1CC(=O)OCC(=O)NCCc1ccccc1	·	6.5%	10.4%	0.4%	11.1%	50.7
Cc1cc(C(=O)N2CCCC(Nc3ccc(C(C)C)cc3)C2)nn1C (configuration not stated)	·	-15.2%	-2.7%	?	·	?
O=C(O)CCc1ccc(-c2ccc(Br)cc2)n1-c1ccc(O)cc1	?	28.2µM*	-1.3%	7.8%	-7.0%	-3.2
Cc1ccc(NC2=C(NC(=O)c3ccccc3)C(=O)c3ccccc3C2=O)cc1Cl	?	1.58µM*	?	-26.7%	?	?
COc1cc(CN2CCNC(=O)C2CC(=O)N(C)CCN2CCOCC2)cc(OC)c1 (configuration not stated)	·	?	14.6%	0.8%	·	8.9
Cc1ccc(F)cc1NC(=O)CSc1nc(-c2cccs2)cc(C(F)(F)F)n1	-18.2%	2.1%	·	-21.8%	-20.6%	-76.4*
CCCCCCCCNC(=S)NCCN1CCCCC1	·	-19.4%	?	?	·	-65.7*
O=C(CP(=O)(CO)CO)c1ccc(Cl)cc1	-3.6%	-11.1%	0.5%	·	7.5%	17.8
CCCCn1c(N)c(N(CCOC)C(=O)c2ccc(S(=O)(=O)N3CCC(C)CC3)cc2)c(=O)[nH]c1=O	i	-2.5%	0.2%	-0.9%	4.5%	-35.3
O=C(c1ccc(CS(=O)Cc2ccc(Cl)cc2)o1)N1CCN(c2ccccc2)CC1 (configuration not stated)	-29.8%	-20.4%	-22.8%	-8.3%	-4.4%	-32.0
SMILES	VACV mCherry inh	Sm TGR inh	HCV inh	FMDV antiviral	Vaccinia Venus	HCMV inh
C[C@H](CO)N1C[C@H](C)[C@@H](CN(C)C(=O)Nc2ccccc2)Oc2ccc(NC(=O)c3ccncc3)cc2C1=O	-22.0%	·	19.9%	21.7%	1.0%	0.0
Cc1ccccc1NC(=S)NCc1cccs1	·	-23.3%	14.6%	18.1%	-8.3%	21.7
O=C(Nc1nc(-c2ccccc2)cs1)c1ccccc1NS(=O)(=O)c1ccc(F)cc1	?	-2.3%	?	?	?	-100.2*
CCc1nc(Cl)c(C#N)c2c1CCCC2	i	-3.0%	?	-19.5%	-8.9%	-87.6*
C/C(Cl)=C\Cn1c(O)c(N=NC(N)=S)c2cc(Br)ccc21	·	0.1%	11.2µM*	?	·	-109.2*
Cc1ccc(Cn2cccc(C(=O)Nc3ccc4c(c3)OCO4)c2=O)cc1	-5.6%	-28.7%	·	-24.6%	-6.8%	-0.1
Cn1cc(NC(=O)CCl)cn1	?	?	?	?	?	-84.2*
COc1cc(C(=S)N2CCOCC2)cc(OC)c1OC(=O)c1ccccc1[N+](=O)[O-]	i	-0.4%	15.8µM*	-23.9%	-24.0%	-24.4
CC(=O)Nc1ccc(S(=O)(=O)Nc2cccc(S(=O)(=O)N(C)c3ccccc3)c2)cc1	-20.4%	-1.3%	?	-4.6%	-11.3%	-31.3
OCc1cc(C(O)CNCCCCCCOCCCCc2ccccc2)ccc1O (configuration not stated)	?	-18.0%	8.91µM*	-18.2%	-20.3%	-60.1*
Cc1cccc(/C=N/n2c(-c3ccco3)n[nH]c2=S)c1	·	-1.5%	10.3%	-12.4%	·	15.0
COc1cccc(/C=N/NC(=O)c2cc(-c3cccn3C)n[nH]2)c1O	3.98µM*	-8.3%	5.01µM*	2.8%	?	?
CC1CCC(NC(=O)CCS(=O)(=O)c2ccc3c(c2)NC(=O)CS3)CC1 (configuration not stated)	-17.9%	-0.7%	-1.9%	-6.4%	-4.0%	-39.1
CCN(CC)C(=O)CSc1nc(N)c(C#N)c(-c2cccs2)c1C#N	·	-0.4%	-17.5%	-18.8%	·	-24.4
COc1ccc2c(c1)Cc1sc(NC(=O)c3cccc(C)c3)nc1-2	-9.9%	-11.5%	·	5.3%	-3.8%	-69.6*
N#CCCn1cc(C(=O)Nc2ccccc2Br)c(-c2cccs2)n1	·	0.0%	1.1%	-18.2%	·	?
CCN(CC(=O)NCc1cccs1)C(=O)/C=C/c1ccc(OC)cc1OC	-8.9%	-0.8%	20µM*	21.9%	-20.6%	-9.3
Nc1ccccc1N1CCN(C(=O)c2ccccc2)CC1	-11.7%	-10.0%	-6.5%	-10.1%	-4.1%	-21.1
COCc1nnc(NC(=O)CCCCCN2C(=O)c3ccccc3C2=O)s1	·	5.0%	21.3%	-15.9%	·	-7.0
CCOc1ccc(OCCCCn2ccnc2)cc1	i	-2.7%	-7.0%	-8.0%	-15.5%	-61.1*
CCOC(=O)[C@]12CCC=C1N(Cc1ccco1)C(=O)[C@H](CC(=O)N1CCOCC1)C2	12.0%	·	·	-6.2%	3.0%	40.5
O=C(Nc1ccc(S(=O)(=O)NC2=NCCCCC2)cc1)c1cc(S(=O)(=O)N2CCOCC2)ccc1F	i	-17.6%	16.2%	-5.4%	-7.5%	23.7
